Source: PubChem (National Center for Advancing Translational Sciences (NCATS))
Sampled rows, rich in hits. Any-hit rate of the full collection: about 8.1%.
SW480 rerep – DNA re-replication induction in SW480 cells. SW480 DNA re-replication, Hoechst DNA content imaging, 48 h. Potency, µM (series often up to 46.1 µM), for the others: top-dose re-replication activation, hits mostly activators. 1.8% of 340,000 active. AID 624297; further: % of control where 0% means no effect; nearly all actives have a fitted effect of over 55% in size
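250 cells/well; 23 nL cpd via pin tool; 48 hr, 37 C, 5% CO2; Hoechst 40 min; imager read of total nuclear intensity, ex 405/em 500-530 nm.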
ELG1 DNA repair – inhibitors of ELG1-dependent DNA repair in HEK293T cells | Potency, µM (top dose mostly 46.1 µM), without a hit: top-dose activity change, negative = inhibition, actives largely listed as inhibitors | HEK293T ELG1-luciferase reporter, luminescence, 16 h; DNA damage induced by 5-fluorouridine | 2.3% of 330,000 active; further: on the % scale 0 is the no-effect control and ±100 the full control effect; nearly all actives have a fitted effect of over 55% in size
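Quantitative HTS, concentration-response format. 2,000 cells/well co-treated with 5-fluorouridine and compound, 16 hr in 5% CO2 at 37 °C; ONE-Glo luminescence read after 30 min.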
KB-V1 MDR tox – KB-V1 MDR subline cytotoxicity. Potency, µM (doses to about 46.1 µM), actives largely listed as cytotoxic. KB-V1 MDR cells viability, CellTiter-Glo, 72 h. 3.4% of 400,000 active; further: on the % scale 0 is the no-effect control and ±100 the full control effect; nearly all actives have a fitted effect of over 60% in size
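Drug-selected KB-V1 cells, grown in DMEM lacking phenol red with 10% FBS, receive compound titrations; after three days at 37 degrees C, surviving cell ATP is quantified by CellTiter-Glo luminescence and responses normalized and curve-fitted.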
KB-3-1 cytotox – KB-3-1 parental cell cytotoxicity | KB-3-1 viability, CellTiter-Glo ATP luminescence, 72 h | Potency, µM (highest dose often 46.1 µM), usual class: cytotoxic | 1.4% of 400,000 active; further: on the % scale 0 is the no-effect control and ±100 the full control effect; nearly all actives have a fitted effect of over 60% in size
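Using CellTiter-Glo luminescence, growth of non-resistant KB-3-1 adenocarcinoma cells is assessed 72 h after pin-tool compound addition at 37 °C. Normalized responses across the concentration series yield fitted curves.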
MCF10A rerep – inducers of DNA re-replication in MCF 10A breast cells; MCF 10A DNA re-replication, Hoechst nuclear intensity, 48 h; Potency, µM (top dose mostly 46.1 µM), inactives show top-dose activity, positive = re-replication, most hits filed as activators; 2.9% of 350,000 active; further: % of control where 0% means no effect; nearly all actives have a fitted effect of over 50% in size
An asterisk follows results filed as active. The call rests on the fitted dose curve; in most records, active means well fitted curve in the direction sought with a large enough effect; inconclusive means small, poorly fitted or top-dose-only effect, or another doubt; inactive means no such curve, though single readings can be large; an effect the other way counts as inactive or inconclusive. Potency means the concentration at half of the fitted maximal effect.

Results for COC(=O)C1CCN(C(=O)COC(=O)c2ccc(OC)c(S(=O)(=O)N3CCCc4ccccc43)c2)CC1 ?
SW480 rerep: -7%; ELG1 DNA repair: 3%; KB-V1 MDR tox: inactive; KB-3-1 cytotox: inactive; MCF10A rerep: 1%

How did CC(C)(C)c1ccc(OCC(=O)N/N=C/c2cc(Br)ccc2OC(=O)c2ccco2)cc1 do in these assays?
SW480 rerep: 13%; ELG1 DNA repair: inconclusive; KB-V1 MDR tox: 7.3µM*; KB-3-1 cytotox: inconclusive; MCF10A rerep: 2%

How did Cc1ccc(N(CC(=O)NCc2ccc(F)cc2)C(=O)c2ccco2)cc1C do in these assays?
SW480 rerep: 1%; ELG1 DNA repair: 2%; KB-V1 MDR tox: inconclusive; KB-3-1 cytotox: inactive; MCF10A rerep: -5%

What do the screens show for `Oc1ccc(Cl)cc1N=Cc1sc2ccccc2c1Cl`?
SW480 rerep: 21µM*; ELG1 DNA repair: inconclusive; KB-V1 MDR tox: inactive; KB-3-1 cytotox: inconclusive; MCF10A rerep: 143%

What do the screens show for `O=C(N/N=C/c1cccs1)c1cncc(Br)c1`?
SW480 rerep: 3%; ELG1 DNA repair: -17%; KB-V1 MDR tox: inactive; KB-3-1 cytotox: inactive; MCF10A rerep: 18%

How did COc1ccc(N(Cc2ccccc2)S(=O)(=O)c2cc(C(=O)O)ccc2Cl)cc1 do in these assays?
SW480 rerep: -3%; ELG1 DNA repair: -4%; KB-V1 MDR tox: inactive; KB-3-1 cytotox: inactive; MCF10A rerep: 18µM*

What do the screens show for `Cn1c(SCC(=O)NCc2cccs2)nnc1-c1ccncc1`?
SW480 rerep: -5%; ELG1 DNA repair: -12%; KB-V1 MDR tox: inactive; KB-3-1 cytotox: inactive; MCF10A rerep: -2%

What do the screens show for `Cn1c(=O)c2c(nc(SCCCC#N)n2Cc2c(F)cccc2Cl)n(C)c1=O`?
SW480 rerep: -11%; ELG1 DNA repair: 16µM*; KB-V1 MDR tox: inactive; KB-3-1 cytotox: inactive; MCF10A rerep: -6%

Results for COc1ccc(NC(=O)/C(Cl)=C(/Cl)S(=O)(=O)Cc2ccc(C)cc2)cn1 ?
SW480 rerep: 2.6µM*; ELG1 DNA repair: inconclusive; KB-V1 MDR tox: inconclusive; KB-3-1 cytotox: 6.5µM*; MCF10A rerep: inconclusive

What do the screens show for `CC(=O)Nc1ccc(-c2ccnc3c2CC(C(=O)NCCc2ccccc2)O3)cc1` (stereo not drawn)?
KB-V1 MDR tox: inactive; KB-3-1 cytotox: inactive

What do the screens show for `Cc1ccc(NC(=O)CSc2nc3ccccc3nc2N2CCCC2)cc1`?
SW480 rerep: 19%; ELG1 DNA repair: inconclusive; KB-V1 MDR tox: inconclusive; KB-3-1 cytotox: 18µM*; MCF10A rerep: 13%

Results for CCc1ccc2[nH]c(=O)c(CN(Cc3ccccc3)Cc3nnnn3Cc3ccccc3)cc2c1 ?
KB-V1 MDR tox: inactive; KB-3-1 cytotox: inactive

What do the screens show for `Cc1cccc(-n2nnnc2SCC(=O)Nc2ccc(N3CCN(C)CC3)cc2)c1`?
SW480 rerep: inconclusive; ELG1 DNA repair: 10%; KB-V1 MDR tox: inactive; KB-3-1 cytotox: inconclusive; MCF10A rerep: inconclusive

How did COc1cc(-c2nnc(SCC(=O)c3cc(C)n(CC4CCCO4)c3C)o2)cc(OC)c1OC (stereo not drawn) do in these assays?
SW480 rerep: 10%; ELG1 DNA repair: inconclusive; KB-V1 MDR tox: 18µM*; KB-3-1 cytotox: inactive; MCF10A rerep: 23%

How did COc1ccc(CNC(=S)N2CCN(Cc3ccccc3)CC2)cc1 do in these assays?
SW480 rerep: inconclusive; ELG1 DNA repair: -11%; KB-V1 MDR tox: 16µM*; KB-3-1 cytotox: inactive; MCF10A rerep: 25%

What do the screens show for `CCOc1ccccc1-n1nnnc1SCc1nc2ccccc2s1`?
SW480 rerep: 5%; ELG1 DNA repair: inconclusive; KB-V1 MDR tox: inconclusive; KB-3-1 cytotox: inactive; MCF10A rerep: inconclusive

What do the screens show for `COc1ccc([N+](=O)[O-])cc1NC(=O)Cc1ccc(C)cc1`?
SW480 rerep: -2%; ELG1 DNA repair: -22%; KB-V1 MDR tox: inactive; KB-3-1 cytotox: inactive; MCF10A rerep: 6%

What do the screens show for `CCCOc1ccc(N2C(=O)CC(N3CCC(C(=O)OCC)CC3)C2=O)cc1` (stereo not drawn)?
SW480 rerep: 2%; ELG1 DNA repair: -2%; KB-V1 MDR tox: inactive; KB-3-1 cytotox: inactive; MCF10A rerep: 15µM*

Results for CC(C)N1C(=O)CN(C2CCCCCC2)C(=O)C1c1ccccc1F (stereo not drawn) ?
SW480 rerep: -4%; ELG1 DNA repair: inconclusive; KB-V1 MDR tox: inactive; KB-3-1 cytotox: inactive; MCF10A rerep: -5%

What do the screens show for `COCCn1nnnc1C(CC(C)C)N1CCN(c2nc3ccccc3s2)CC1` (stereo not drawn)?
SW480 rerep: -1%; ELG1 DNA repair: 3%; KB-V1 MDR tox: inactive; KB-3-1 cytotox: inactive; MCF10A rerep: 1%

What do the screens show for `O=C(OC1CC2CC1[C@H]1CCCCN1C2=O)N1CCC(c2ccccc2)CC1` (stereo partly drawn)?
KB-V1 MDR tox: inactive; KB-3-1 cytotox: inactive

Results for Cc1nc([N+](=O)[O-])c(SCC(N)=O)n1Cc1ccccc1 ?
SW480 rerep: 0%; ELG1 DNA repair: 3%; KB-V1 MDR tox: inactive; KB-3-1 cytotox: inactive; MCF10A rerep: 10%

Results for CN=C1c2cc3cc(OC)ccc3n2CCN1Cc1ccccc1 ?
SW480 rerep: 11µM*; ELG1 DNA repair: inconclusive; KB-V1 MDR tox: 16µM*; KB-3-1 cytotox: 8.2µM*; MCF10A rerep: 21µM*

What do the screens show for `O=C(CSc1nc2ccccc2s1)NCC1CCCO1` (stereo not drawn)?
SW480 rerep: -17%; ELG1 DNA repair: 19%; KB-V1 MDR tox: inactive; KB-3-1 cytotox: inactive; MCF10A rerep: -15%

What do the screens show for `CN1N=C(C(=O)N2CCCC(C(=O)c3cccc(C(F)(F)F)c3)C2)CCC1=O` (stereo not drawn)?
SW480 rerep: -13%; ELG1 DNA repair: 3%; KB-V1 MDR tox: inactive; KB-3-1 cytotox: inactive; MCF10A rerep: -3%

How did CCOC(=O)C(C)Oc1ccc(NC(=O)C(Cl)(Cl)Cl)cc1 (stereo not drawn) do in these assays?
SW480 rerep: -13%; ELG1 DNA repair: 3%; KB-V1 MDR tox: inconclusive; KB-3-1 cytotox: inactive; MCF10A rerep: -4%
